Active and inactive are the calls of the source.
Tests used:
[1] = anti-His antibody binders, primary screen, artefact control for SMM control protein annotation, biochemical, small-molecule microarray, 635 nm fluorescence (AID 1128); conditions: anti-His Alexa647 antibody binding, higher = more signal;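 also: score merges feature fluorescence with signal-to-noise for each printed compound spot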
[2] = system: Human papillomavirus type 1a E7 protein (residues 1-88); experiment: HPV1a E7 small-molecule binders, primary screen, biochemical, small-molecule microarray, residues 1-88, 635 nm (AID 1129); conditions: small-molecule microarray binding, fluorescence 635 nm; higher = more signal
[3] = molecular target: Focal adhesion kinase 1 (Homo sapiens) (UniProt Q05397); experiment: small-molecule microarray binders of FAK, primary screen, biochemical, 635/667 nm fluorescence, BSA, DTT (AID 1130); conditions: PTK2 binding, 635 nm fluorescence, higher = more signal;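 also: composite of spot emission at 667 nm and signal to noise over triplicate slides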
Focal adhesion kinase 1 (Homo sapiens), sequence (Q05397 whole entry, looked up): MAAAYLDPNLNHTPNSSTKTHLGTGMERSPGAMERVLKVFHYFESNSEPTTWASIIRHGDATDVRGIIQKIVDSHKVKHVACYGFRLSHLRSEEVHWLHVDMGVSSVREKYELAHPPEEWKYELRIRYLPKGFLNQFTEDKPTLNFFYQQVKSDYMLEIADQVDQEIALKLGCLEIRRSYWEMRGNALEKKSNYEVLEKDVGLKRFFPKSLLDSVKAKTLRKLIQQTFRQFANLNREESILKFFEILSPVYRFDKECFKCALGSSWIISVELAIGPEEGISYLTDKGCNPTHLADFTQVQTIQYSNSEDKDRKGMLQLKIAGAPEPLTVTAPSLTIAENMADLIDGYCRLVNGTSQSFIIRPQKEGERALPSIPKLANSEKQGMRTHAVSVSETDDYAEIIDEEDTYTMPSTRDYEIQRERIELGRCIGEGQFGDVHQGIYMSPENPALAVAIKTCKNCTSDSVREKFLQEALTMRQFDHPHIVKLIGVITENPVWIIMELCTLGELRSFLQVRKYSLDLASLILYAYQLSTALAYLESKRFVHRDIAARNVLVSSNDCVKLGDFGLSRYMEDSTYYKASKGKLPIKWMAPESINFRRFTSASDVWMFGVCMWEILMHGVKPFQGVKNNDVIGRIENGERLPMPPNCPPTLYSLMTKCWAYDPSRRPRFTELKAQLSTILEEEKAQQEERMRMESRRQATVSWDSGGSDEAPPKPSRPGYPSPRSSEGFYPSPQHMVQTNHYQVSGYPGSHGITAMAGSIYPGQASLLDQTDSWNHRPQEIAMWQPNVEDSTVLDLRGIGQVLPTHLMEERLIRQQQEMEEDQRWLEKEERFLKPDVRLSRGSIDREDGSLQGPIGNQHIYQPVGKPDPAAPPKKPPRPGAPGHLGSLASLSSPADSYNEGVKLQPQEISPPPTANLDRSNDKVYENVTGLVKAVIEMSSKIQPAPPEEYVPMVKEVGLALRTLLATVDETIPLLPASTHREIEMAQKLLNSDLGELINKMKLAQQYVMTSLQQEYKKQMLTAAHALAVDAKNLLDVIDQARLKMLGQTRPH

[4] = system: Fibrinogen (Alexa647-labelled); experiment: fibrinogen binders on compound microarrays, profiling panel, artefact control for SMM control-protein annotation, biochemical, small-molecule microarray, 635/667 nm fluorescence (AID 1131); conditions: fibrinogen-A647 binding fluorescence, higher = more signal;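 also: z-score merges 667 nm fluorescence with per-spot signal-to-noise over triplicate slides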
[5] = molecular target: Follistatin (Homo sapiens) (UniProt P19883); experiment: follistatin binders on small-molecule microarrays, primary screen, biochemical, small-molecule microarray, 635/667 nm fluorescence (AID 1132); conditions: FST binding, 635 nm fluorescence, higher = more signal
Follistatin (Homo sapiens), sequence (P19883 whole entry, looked up): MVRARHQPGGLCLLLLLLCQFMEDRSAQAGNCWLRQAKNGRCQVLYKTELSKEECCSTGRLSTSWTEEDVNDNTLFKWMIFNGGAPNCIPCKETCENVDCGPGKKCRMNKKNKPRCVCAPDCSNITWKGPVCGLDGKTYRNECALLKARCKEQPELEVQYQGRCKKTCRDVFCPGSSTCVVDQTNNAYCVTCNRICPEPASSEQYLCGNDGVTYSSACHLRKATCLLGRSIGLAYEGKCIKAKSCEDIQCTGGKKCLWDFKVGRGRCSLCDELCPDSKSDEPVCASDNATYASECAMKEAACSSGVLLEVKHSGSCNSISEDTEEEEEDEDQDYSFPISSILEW

[6] = molecular target: Fibroblast growth factor 2 (Homo sapiens) (UniProt P09038); experiment: FGF2 binders on small-molecule microarrays, primary screen, biochemical, small-molecule microarray, 635/667 nm fluorescence (AID 1133); conditions: small-molecule microarray binding, FGF2, fluorescence 635/667; higher = more signal
Fibroblast growth factor 2 (Homo sapiens), sequence (P09038 whole entry, looked up): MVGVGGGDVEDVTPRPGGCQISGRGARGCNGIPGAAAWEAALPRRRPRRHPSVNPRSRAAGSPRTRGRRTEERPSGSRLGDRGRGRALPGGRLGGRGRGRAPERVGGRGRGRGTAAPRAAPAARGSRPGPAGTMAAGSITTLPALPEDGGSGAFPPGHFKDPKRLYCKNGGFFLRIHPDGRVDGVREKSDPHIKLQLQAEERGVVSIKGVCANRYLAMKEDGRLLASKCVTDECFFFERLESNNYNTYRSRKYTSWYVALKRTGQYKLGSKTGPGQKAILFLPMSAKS

[7] = mitochondrial membrane potential change in A549 cells, profiling panel, cell-based, JC-1 fluorescence, basal, 24 h, 100 nL (AID 1138); conditions: higher = more signal;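 also: A549 lung adenocarcinoma cells under basal conditions with no added stimulus; test concentration not given here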
[8] = system: Lefty1; experiment: Lefty1 binders on small-molecule microarrays, primary screen, biochemical, small-molecule microarray, 635/667 nm fluorescence (AID 1139); conditions: small-molecule microarray binding, fluorescence 635/667; higher = more signal
[9] = system: wheat germ agglutinin (Triticum aestivum), Alexa647-labelled; experiment: wheat germ agglutinin binders on compound microarrays, profiling panel, artefact control for SMM control-protein annotation, biochemical, small-molecule microarray, 635/667 nm fluorescence (AID 1140); conditions: WGA-A647 binding, 635 nm fluorescence, higher = more signal;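 also: score merges 667 nm feature emission with signal to noise over triplicate slides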
[10] = molecular target: Luciferin 4-monooxygenase (Photinus pyralis) (UniProt P08659); experiment: firefly luciferase enzyme inhibitors, primary screen, biochemical, luminescence, purified enzyme, 2006 set (AID 1141); conditions: SteadyGlo luminescence, 30 min, higher = more signal, called active from +8 up or from −8 down;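 also: cell-free assay with purified firefly luciferase at 100 ng per well in PBS; test concentration not given here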
Luciferin 4-monooxygenase (Photinus pyralis), sequence (P08659 whole entry, looked up): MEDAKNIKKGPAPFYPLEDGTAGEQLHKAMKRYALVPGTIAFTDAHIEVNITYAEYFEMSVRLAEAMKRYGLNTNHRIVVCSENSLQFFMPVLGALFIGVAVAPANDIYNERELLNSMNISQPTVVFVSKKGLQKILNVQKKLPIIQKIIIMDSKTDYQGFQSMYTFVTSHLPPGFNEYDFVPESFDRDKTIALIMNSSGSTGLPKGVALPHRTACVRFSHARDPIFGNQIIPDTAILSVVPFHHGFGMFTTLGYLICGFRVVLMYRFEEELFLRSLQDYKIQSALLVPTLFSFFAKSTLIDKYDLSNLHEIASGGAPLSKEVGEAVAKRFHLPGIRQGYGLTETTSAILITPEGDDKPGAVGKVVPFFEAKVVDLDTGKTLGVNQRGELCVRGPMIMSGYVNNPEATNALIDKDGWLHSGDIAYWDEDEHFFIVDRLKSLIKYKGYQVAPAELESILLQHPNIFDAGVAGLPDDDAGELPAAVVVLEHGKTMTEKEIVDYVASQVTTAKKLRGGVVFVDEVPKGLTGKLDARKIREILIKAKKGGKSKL

Row | SMILES | composite z-score [1] | composite z-score [2] | composite z-score [3] | composite z-score [4] | composite z-score [5] | composite z-score [6] | z-score [7] | composite z-score [8] | composite z-score [9] | z-score [10]
1 | C=C[C@H](C)[C@@H](O)c1ccc(O)c2ccccc12 | 1.25 | -0.655 | -0.432 | -0.407 | 1.05 | 0.944 | -0.401 | 0.246 | 0.545 | -0.322 (inactive)
2 | COCCOC(=O)N1C(=O)[C@@]2(c3cc(C#CCCO)ccc31)[C@H](c1ccc(O)cc1)N1[C@H](c3ccccc3)[C@H](c3ccccc3)OC(=O)[C@H]1[C@@H]2C(N)=O | 3.05 | 0.215 | 0.0329 | 0.19 | 0.931 | 0.347 | -0.444 | 0.296 | 0.0204 | 0.028 (inactive)
3 | O=C1C2C=CC(C(O)c3ccc(-c4ccccc4)s3)N(n3cnnc3)C2C(=O)N1Cc1ccccc1 (stereo not given) | 1.46 | -0.283 | 0.0347 | 0.708 | -0.279 | -0.625 | -1.32 | -0.69 | 0.525 | 1.77 (inactive)
4 | CCOC(=O)[C@H]1C/C=C/C[C@H](C(=O)OCC)C(=O)O[C@H]2[C@@H](OC)O[C@H](CO)[C@@H](OC(=O)Nc3ccc4c(c3)OCO4)[C@@H]2OC1=O | 2.08 | 1.2 | 0.528 | 0.485 | -0.114 | 0.254 | -1.25 | 0.403 | -0.115 | -1.93 (inactive)
5 | O=C1[C@]2(CO)C=C(Br)[C@@H](C[C@@H]2c2ccccc2)[C@@]12CO2 | 0.123 | -0.769 | -0.0687 | 0.262 | 0.518 | 0.118 | 0.116 | 0.748 | 0.492 | 0.969 (inactive)
6 | C=CC[C@@]1(C(=O)NCC(O)CO)N=C(c2ccc(OCCCO)cc2)O[C@@H]1c1ccccc1N=[N+]=[N-] (stereo not given in full) | 2.92 | 1.12 | -0.121 | 0.415 | 0.849 | -0.0851 | -0.921 | 0.003 | 1.12 | -11.2 (active)
7 | CN1CCC(CCCO)=CC1c1ccc(CN2CCCC2)cc1 (stereo not given) | 0.358 | 1.06 | -0.0595 | -0.294 | 1.42 | 1.65 | 0.0421 | 1.57 | 1.18 | 0.536 (inactive)
8 | COc1ccc(C(=O)Nc2cccc(CN3C(=O)[C@]4(O[C@H](CC(=O)N5CCC[C@H]5CO)[C@@H]([Si](C)(C)c5ccc(OC)cc5)[C@@H]4C)c4ccccc43)c2)cc1 | 1.22 | 1.15 | 0.407 | 0.634 | 1.03 | 1.33 | -0.407 | 0.728 | 0.595 | -0.895 (inactive)
9 | [N-]=[N+]=NCc1ccccc1C[C@]1(C(=O)NCC(O)CO)N=C(c2ccc(OCCCO)cc2)O[C@H]1c1ccccc1N=[N+]=[N-] (stereo not given in full) | 2.99 | 1.12 | 1.66 | 0.188 | -0.181 | -0.189 | 1.63 | -0.923 | 0.541 | -6.49 (inactive)
10 | COC(=O)[C@@]1(Cc2ccccc2)[C@H]2c3cc(C(=O)N4CCCC4)n(Cc4ccc(C)o4)c3C[C@H]2CN1C(=O)c1ccccc1 | 0.195 | 1.22 | 0.752 | -0.809 | -0.0668 | -0.675 | 0.337 | -0.0201 | 1.18 | -2.68 (inactive)
11 | O=C1O[C@H](c2ccccc2)[C@H](c2ccccc2)N2[C@H]1[C@@H](C(=O)O)[C@]1(C(=O)Nc3ccc(C#CC4(O)CCCCCC4)cc31)[C@H]2c1ccc(OCCO)cc1 | 1.5 | 1.25 | 0.115 | 0.979 | 0.196 | -0.333 | -1.42 | 0.473 | 0.942 | -2.75 (inactive)
12 | O=C1OCCC/C=C\[C@H]2OC34C=CCN(Cn5nnc6ccccc65)C(=O)[C@H]3N(CCCCCO)C(=O)[C@@H]4C12 (stereo not given in full) | 0.123 | -0.654 | -0.43 | -1.02 | -0.31 | -1.16 | 0.248 | -0.204 | -1.03 | 0.786 (inactive)
13 | COc1ccc(CCNC(=O)[C@@]2(Sc3ccc(C)cc3)CC(=O)N(Cc3ccccc3Cl)[C@@H]2c2ccc(CO)cc2I)cc1 | 2.25 | 0.349 | -0.0568 | 0.35 | 1.03 | 0.664 | 2.03 | -0.954 | 0.593 | 0.674 (inactive)
14 | [N-]=[N+]=Nc1ccccc1[C@@H]1OC(c2ccc(OCCCO)cc2)=N[C@]1(CCS(=O)(=O)c1ccccc1)C(=O)N1CCOCC1 | 1.48 | 1.26 | 0.488 | 1.02 | 1.33 | 0.544 | 1.13 | 0.541 | 1.3 | -12.9 (active)
15 | CC(C)NC(=O)[C@@H]1c2ccccc2C(=O)N(Cc2ccccc2Cl)[C@H]1c1ccc(CO)cc1 | 3.06 | 0.247 | -0.313 | -0.629 | -0.555 | -0.222 | 2.55 | -0.221 | 0.842 | -1.08 (inactive)
16 | Cc1ccc(S[C@]2(C(=O)NCCN3CCOCC3)CC(=O)N(Cc3cc(C(F)(F)F)cc(C(F)(F)F)c3)[C@@H]2c2ccc(CO)cc2I)cc1 | -1.02 | -0.27 | 0.414 | -0.46 | 0.016 | -1.13 | 0.164 | -0.304 | 0.0101 | 1.31 (inactive)

Row | SMILES | composite z-score [1] | composite z-score [2] | composite z-score [3] | composite z-score [4] | composite z-score [5] | composite z-score [6] | z-score [7] | composite z-score [8] | composite z-score [9] | z-score [10]
17 | N#Cc1ccc(NN2C(C(O)c3cccs3)C=CC3C(=O)N(c4ccccc4)C(=O)C32)cc1 (stereo not given) | -0.272 | 0.685 | 0.421 | 0.71 | 0.556 | -0.216 | 0.989 | -0.257 | 0.578 | -0.589 (inactive)
18 | COCCOC(=O)N1C(=O)[C@@]2(c3cc(C#CC4=CCCCC4)ccc31)[C@H](C(=O)NC[C@H](O)c1ccccc1)[C@H]1C(=O)O[C@H](c3ccccc3)[C@H](c3ccccc3)N1[C@@H]2c1ccc(O)cc1 | 0.0524 | 1.19 | 0.703 | 0.86 | 1.32 | 1.32 | -1.23 | 0.861 | 0.845 | -1.31 (inactive)
19 | [N-]=[N+]=Nc1ccccc1[C@H]1OC(c2ccc(OCCCO)cc2)=N[C@@]1(CCS(=O)(=O)c1ccccc1)C(=O)O | 1.2 | 0.478 | 0.042 | 0.773 | 0.395 | 0.174 | -1.72 | -0.782 | 0.85 | -12.4 (active)
20 | O=C(CS)NCCCCCCNC(=O)[C@H]1C[C@H]2C(=O)N3CCC[C@H]3C(=O)N2[C@H]1c1cccc(OCCO)c1 | 1.7 | 1.23 | 0.615 | 0.0353 | 1.28 | 1.19 | -0.145 | 0.731 | 0.658 | -0.135 (inactive)
21 | COCCOC(=O)N1C(=O)[C@@]2(c3cc(C#CCNC(N)=O)ccc31)[C@H](c1ccccc1OCCO)N1[C@H](c3ccccc3)[C@H](c3ccccc3)OC(=O)[C@H]1[C@@H]2C(N)=O | 0.208 | 1.15 | 0.189 | 0.963 | 1.25 | 0.917 | -1.24 | 0.782 | 0.305 | -0.868 (inactive)
22 | O=C1c2ccccc2[C@@]2(Cc3ccccc3N(Cc3ccccc3)C2=O)[C@H](c2ccc(CO)cc2)N1C1CCCCC1 | 0.386 | 0.174 | 0.117 | -0.0673 | 1.02 | 0.736 | -0.191 | 0.483 | 0.0291 | 0.378 (inactive)
23 | COCCOC(=O)N1C(=O)[C@@]2(c3cc(C#CCC(C(=O)OC)C(=O)OC)ccc31)[C@H](c1ccccc1OCCO)N1[C@H](c3ccccc3)[C@H](c3ccccc3)OC(=O)[C@H]1[C@@H]2C(N)=O | 2.79 | 1.19 | -0.418 | 0.942 | 1.08 | 1.29 | 0.833 | 0.714 | 1.1 | -0.834 (inactive)
24 | C=CCC(OC(C)=O)[C@@H]1[C@@H](N(Cc2cccc3ccccc23)C(=O)c2cccc3ccccc23)c2cc(OCCCO)ccc2N1C(=O)c1ccc2ccccc2n1 (stereo not given in full) | 0.833 | -0.0829 | 0.791 | 0.868 | 1.05 | 0.494 | -0.449 | 0.457 | -0.243 | 1.01 (inactive)
25 | COCCOC(=O)N1C(=O)[C@@]2(c3ccccc31)[C@H](c1ccc(O)cc1)N1[C@H](c3ccccc3)[C@H](c3ccccc3)OC(=O)[C@H]1[C@@H]2C(=O)N1CCc2cc(OC)c(OC)cc2C1 | 1.7 | 0.848 | 0.341 | 0.107 | 1.35 | 1.85 | 0.355 | 1.14 | 0.216 | -0.704 (inactive)
26 | COc1cc(CO)ccc1OC(C)=O | 0.529 | 0.741 | 0.315 | 0.555 | 1.07 | 0.502 | 1.54 | 0.636 | 0.243 | -0.743 (inactive)
27 | O=C1O[C@H](c2ccccc2)[C@H](c2ccccc2)N2[C@H]1[C@@H](C(=O)NC[C@H](O)c1ccccc1)[C@]1(C(=O)Nc3ccc(C#CCCO)cc31)[C@H]2c1ccc(O)cc1 | -1.3 | -1.08 | -0.598 | -1.07 | -1.26 | -0.702 | -1.17 | -0.929 | -1.09 | 0.145 (inactive)
28 | COC(=O)[C@]1(Cc2ccccc2N=[N+]=[N-])N=C(c2ccc(OCCCO)cc2)O[C@@H]1c1ccccc1N=[N+]=[N-] | 2.87 | 0.825 | 0.188 | 0.482 | 1.25 | -0.0133 | -0.856 | 0.131 | 0.149 | -1.42 (inactive)
29 | COC(=O)C[C@@H]1C[C@H](C)[C@]2(O1)C(=O)N(Cc1ccccc1)c1ccc(NC(C)=O)cc12 | 0.716 | 0.453 | -0.183 | 0.458 | 0.431 | 0.471 | -1.05 | 0.488 | -0.259 | 0.0257 (inactive)
30 | C=C(CCCC)/C(=C/C[C@H](OC(C)=O)c1ccc(CO)o1)c1cnc2ccccc2c1 | 0.867 | 1.18 | -0.0622 | 0.713 | 1.27 | 1.18 | -0.566 | 1.29 | 1.18 | -1.88 (inactive)
31 | COc1ccc(CCN2C(=O)[C@@]3(Cc4ccccc42)c2ccccc2C(=O)N(Cc2ccccc2Cl)[C@H]3c2ccc(CO)cc2)cc1 | -1.74 | -1.3 | -0.657 | -0.953 | -1.1 | -0.157 | -0.599 | -1.17 | -0.0043 | -0.822 (inactive)
32 | COC(=O)[C@@]1(Cc2ccccc2)[C@H]2c3cc(C(=O)N4CCCC4)n(C)c3C[C@H]2CN1C(=O)c1ccccc1 | 1.95 | 0.762 | 1.73 | 1.03 | 0.725 | -0.915 | 0.244 | -0.0781 | 1.06 | 0.271 (inactive)
